# According to PubChem BioAssay (EPA / NIEHS):
# Several values for one entry are separate records, joined by “and”; a condition that tells them apart may be missing. Identical values can stand only once. Results filed as inconclusive are left out. Activity calls are given as the source filed them. The calls were made as follows: active = hit-call score of the fitted dose curve at least 0.9, where 1 is the maximum; inconclusive = response in the unintended direction; inactive = score below 0.9.
# Legend:
# [1] = ACEA_AR_agonist_AUC_viability: ACEA Biosciences xCELLigence Real-Time Cell Analysis on Androgen Receptor Agonism for Viability (AID 2283775);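 as to AC50: viability read 80 hours after compound addition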
# Summary of the method: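 Read-out is area under the impedance curve at 80 h post-dose in 22Rv1 cells, with DMSO as baseline and signal loss taken as reduced viability. Compounds ran in duplicate from 100 uM final.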
# [2] = ACEA_AR_antagonist_AUC_viability: ACEA Biosciences xCELLigence Real-Time Cell Analysis on Androgen Receptor Antagonism for Viability (AID 2283776);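 also: 22Rv1 human prostate cancer cells growing on impedance electrode plates; area under impedance growth curve at 80 h after dosing as viability; hits lower the growth signal relative to DMSO meaning cytotoxicity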
# Summary of the method: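 Real-time electrical impedance tracks 22Rv1 proliferation after continuous compound exposure (top 100 uM final, 1:4 steps, 8 concentrations). The 80 h area-under-curve serves as the cytotoxicity readout relative to DMSO.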
# AR (gene 367) = AR (gene 367) (UniProt P10275); assay: ACEA_AR_antagonist_80hr: ACEA Biosciences xCELLigence Real-Time Cell Analysis on Androgen Receptor Antagonism for Proliferation (AID 2283787);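 also: 22Rv1 human prostate cancer cells with growth followed by electrical impedance; hits lower the impedance growth signal relative to DMSO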
# Summary of the method: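 22Rv1 cells in assay medium, growth tracked by electrical impedance; compounds eight-point 1:4 dilutions from 100 uM final, duplicate plates. Endpoint at 80 h; loss of signal versus DMSO.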
# [3] = STM_H9_NormalizedViability: Cytotoxicity Assessment at 120 hours in the Stemina devTOX quickPredict H9 human embryonic stem cell (hESC)-based Assay (AID 2283784)
# Summary of the method: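 Chemicals are tested blinded on H9 human embryonic stem cells in the pluripotent state, with medium exchanged daily. After background correction, fluorescence from CellTiter-Fluor is scaled against 0.1% DMSO wells, and decreases are scored.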
# [4] = ACEA_ER_AUC_viability: ACEA Biosciences xCELLigence Real-Time Cell Analysis on Estrogen Receptor Agonism for Viability (AID 2283782);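 also: hit means loss of impedance signal meaning reduced cell growth or viability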
# Summary of the method: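 T47D cells preconditioned in phenol red-free RPMI with charcoal-stripped FBS, then dosed with 8-point 1:4 series from 100 uM (up to 0.5% DMSO). Impedance monitored up to ~80 h; area-under-curve loss versus DMSO taken as viability.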
# AR (gene 367), sequence (P10275 whole entry, looked up): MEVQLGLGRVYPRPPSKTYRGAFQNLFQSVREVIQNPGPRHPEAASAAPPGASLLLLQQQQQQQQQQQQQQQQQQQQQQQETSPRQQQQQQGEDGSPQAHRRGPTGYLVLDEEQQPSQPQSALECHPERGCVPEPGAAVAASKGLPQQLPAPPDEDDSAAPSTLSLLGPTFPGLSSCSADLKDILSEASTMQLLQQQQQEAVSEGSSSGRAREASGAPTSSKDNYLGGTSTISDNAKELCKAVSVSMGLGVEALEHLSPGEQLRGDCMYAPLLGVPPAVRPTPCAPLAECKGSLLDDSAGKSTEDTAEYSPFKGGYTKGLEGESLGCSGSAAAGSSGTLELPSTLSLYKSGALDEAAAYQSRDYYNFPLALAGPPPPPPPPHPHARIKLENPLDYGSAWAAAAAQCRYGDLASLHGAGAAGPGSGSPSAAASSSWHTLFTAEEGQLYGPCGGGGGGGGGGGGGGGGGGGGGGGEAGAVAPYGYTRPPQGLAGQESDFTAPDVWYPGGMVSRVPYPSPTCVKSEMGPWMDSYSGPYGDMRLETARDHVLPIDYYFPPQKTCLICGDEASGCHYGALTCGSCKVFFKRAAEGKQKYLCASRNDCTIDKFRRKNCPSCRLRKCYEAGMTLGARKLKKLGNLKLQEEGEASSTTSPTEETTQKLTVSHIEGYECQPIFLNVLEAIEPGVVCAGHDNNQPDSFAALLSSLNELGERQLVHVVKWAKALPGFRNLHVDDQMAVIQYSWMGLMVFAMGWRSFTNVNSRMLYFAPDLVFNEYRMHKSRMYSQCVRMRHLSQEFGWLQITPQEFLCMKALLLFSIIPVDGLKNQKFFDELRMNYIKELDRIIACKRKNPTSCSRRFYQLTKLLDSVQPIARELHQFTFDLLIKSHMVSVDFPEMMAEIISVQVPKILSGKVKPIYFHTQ
structure (smiles),measurement,setting,value
NC(=O)c1cccnc1,outcome,[1],inactive
O=c1cc(-c2ccc(O)cc2)oc2cc(O)cc(O)c12,AC50,[1],12.7 µM (active)
same,AC50,[2],6.43 µM (active)
CN(C)C(=O)Nc1ccccc1,outcome,[1],inactive
same,outcome,[2],inactive
O=C1OC2(c3ccc(O)cc3Oc3cc(O)ccc32)c2ccccc21,outcome,[1],inactive
same,outcome,[2],inactive
C=C(C)C(N)=O,outcome,[1],inactive
same,outcome,[2],inactive
CC(=O)OC(C)(C)C,outcome,[1],inactive
OC[C@H]1O[C@@H](O[C@H]2[C@H](O)[C@@H](O)[C@H](O)O[C@@H]2CO)[C@H](O)[C@@H](O)[C@H]1O,AC50,[1],0.603 µM (active)
CC(C)N(c1ccccc1)C(C)C,outcome,[1],inactive
same,outcome,[2],inactive
NCCN1CCNCC1,outcome,[1],inactive
CCCc1ccc(O)cc1,outcome,[1],inactive
same,outcome,[2],inactive
CNC(=C[N+](=O)[O-])NCCSCc1ccc(CN(C)C)o1,outcome,[1],inactive
same,outcome,[2],inactive
CC1=CCC(C(C)C)=CC1,outcome,[1],inactive
COC(=O)c1cccc(C(=O)OC)c1,outcome,[1],inactive
same,outcome,[2],inactive
same,outcome,AR (gene 367),inactive
CCCCOCCOCCOCCO,outcome,[1],inactive
same,outcome,[2],inactive
same,outcome,[3],inactive
COC(=O)c1ccc(C(=O)OC)cc1,outcome,[1],inactive
same,outcome,[2],inactive
same,outcome,[4],inactive
same,outcome,[3],inactive
COc1ccc2[nH]cc(CCNC(C)=O)c2c1,outcome,[1],inactive
same,outcome,[4],inactive
CC(=O)c1ccc(O)cc1,outcome,[1],inactive
same,outcome,[4],inactive
CCC(C)(CCCC(C)C)OC(C)=O (configuration not stated),outcome,[1],inactive
same,outcome,[4],inactive
C=CCCCCCCCCC(=O)OCC,outcome,[1],inactive
same,outcome,[2],inactive
same,outcome,[4],inactive
CCO[Si](CC)(OCC)OCC,outcome,[1],inactive
same,outcome,[4],inactive
CCCCCCCCOC(C)=O,outcome,[1],inactive
same,outcome,[2],inactive
same,outcome,[4],inactive
CC(CCO)CC(C)(C)C (configuration not stated),outcome,[1],inactive
same,outcome,[2],inactive
same,outcome,AR (gene 367),inactive
CCCc1ccc(N)cc1,outcome,[1],inactive
same,outcome,[2],inactive
same,outcome,[4],inactive
CC(O)CN (configuration not stated),outcome,[1],inactive
same,outcome,[2],inactive
same,outcome,[4],inactive
O=C(c1ccc(OCCN2CCCCC2)cc1)c1c(-c2ccc(O)cc2)sc2cc(O)ccc12,AC50,[1],50 µM (active)
same,AC50,[2],21.7 µM (active)
same,AC50,[4],11.1 µM (active) and 17.8 µM (active) and 18 µM (active)
CC(=O)C1C(=O)C=C(C)OC1=O (configuration not stated),outcome,[1],inactive
same,outcome,[2],inactive
same,outcome,[4],inactive
CCc1cccc(O)c1,outcome,[1],inactive
same,outcome,[2],inactive
same,outcome,[4],inactive
c1ccc(Cc2ccccc2)cc1,outcome,[1],inactive
same,AC50,[2],9.27 µM (active)
same,outcome,[4],inactive
CCC(C)(C)C1CCC(OC)CC1 (configuration not stated),outcome,[1],inactive
same,outcome,[2],inactive
same,outcome,[4],inactive
CCCC[N+](C)(CCCC)CCCC,outcome,[1],inactive
same,outcome,[4],inactive
CCCCC(CC)COCCO (configuration not stated),outcome,[1],inactive
same,outcome,[2],inactive
same,outcome,[4],inactive
O=C(OCc1ccccc1)c1ccccc1O,outcome,[1],inactive
same,outcome,[2],inactive
same,AC50,[4],94.3 µM (active)
COC(=O)C(C)Oc1ccc(Oc2ncc(C(F)(F)F)cc2Cl)cc1 (configuration not stated),outcome,[1],inactive
same,outcome,[2],inactive
same,outcome,[4],inactive
FC(F)(F)c1ccc(Cl)c(Cl)c1,outcome,[1],inactive
same,outcome,[4],inactive
CCC(C)C1CCCCC1=O (configuration not stated),outcome,[1],inactive
same,outcome,[2],inactive
same,outcome,[4],inactive
CC(C)(C)c1cccc(O)c1,outcome,[1],inactive
same,outcome,[2],inactive
same,outcome,AR (gene 367),inactive
CCCCCCCCCCO[C@@H]1O[C@H](CO)[C@@H](O)[C@H](O)[C@H]1O,outcome,[1],inactive
same,outcome,[2],inactive
same,AC50,[4],80.3 µM (active)
CC1=CCC(C(C)(C)O)CC1 (configuration not stated),outcome,[1],inactive
same,outcome,[2],inactive
same,AC50,AR (gene 367),7.98 µM (active)
